We go through 23 molecules from PubChem BioAssay (EPA / NIEHS).

Records with an inconclusive call do not appear. Active and inactive are the calls of the source. How the source made its calls: active means hit-call score of the fitted dose curve at least 0.9, where 1 is the maximum; inconclusive means response in the unintended direction; inactive means score below 0.9.

Test [1] in a line: TOX21_p53_BLA_p3_viability: Viability Assessment in the Tox21 HCT-116 p53 Agonism Beta-lactamase Assay, Phase 3 (AID 2283593).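 Further: cells exposed to compound for 16 h before reading.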 The essentials: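 Cellular ATP was quantified by CellTiter-Glo luminescence, read after 30 min at room temperature. Beforehand, HCT116 cells (4000/well) received compound 5 h post-seeding, 217-fold diluted from DMSO, then incubated 16 h at 37C.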
Test [2] addresses Cellular tumor antigen p53 (Homo sapiens) (UniProt P04637). The test can be described thus: TOX21_p53_BLA_p3_ratio: Tox21 HCT-116 p53 Agonism Beta-lactamase Assay, Ratio, Phase 3 (AID 2283596). The essentials: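 HCT116 p53-bla cells (4000/well) given compound in DMSO (217-fold dilution) after 5 h, incubated 16 h at 37C. CCF4-AM substrate 2 h at room temperature; 460/530 nm emission ratio, gain fitted against DMSO.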

Test [3] can be described thus: TOX21_p53_BLA_p4_viability: Viability Assessment in the Tox21 HCT-116 p53 Agonism Beta-lactamase Assay, Phase 4 (AID 2283597).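 Further: hits lower the luminescence signal meaning cytotoxicity.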 In a few lines: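 Cells plated, 5 h pre-incubation; DMSO compounds pinned (217-fold dilution); 16 h, 37C/5% CO2; CCF4-AM 2 h RT; CellTiter-Glo 30 min RT; luminescence read.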
Test [4] deals with Cellular tumor antigen p53 (Homo sapiens) (UniProt P04637). The test can be described thus: TOX21_p53_BLA_p5_ratio: Tox21 HCT-116 p53 Agonism Beta-lactamase Assay, Ratio, Phase 5 (AID 2283599). The essentials: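 Beta-lactamase reporter ratio (blue 460 nm over green 530 nm, 405 nm excitation) after 2 h CCF4-AM loading, in HCT-116 cells exposed 16 h at 37 C to compounds pinned at 217-fold dilution. Increases relative to DMSO baseline scored.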

For test [5] the target is unchanged. Nature of the test: TOX21_p53_BLA_p4_ratio: Tox21 HCT-116 p53 Agonism Beta-lactamase Assay, Ratio, Phase 4 (AID 2283601). In a few lines: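 Signal is the blue/green (460nm/530nm) ratio of cleaved versus uncleaved CCF4-AM substrate, read after 2 h substrate loading. Cells were HCT116 carrying the p53-responsive beta-lactamase reporter, dosed 16 h at 37C, 5% CO2; CellTiter-Glo measured in parallel.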

Test [6] in a line: TOX21_p53_BLA_p5_viability: Viability Assessment in the Tox21 HCT-116 p53 Agonism Beta-lactamase Assay, Phase 5 (AID 2283600). In a few lines: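 4000 cells/well; 5 h pre-incubation; DMSO compounds pin-transferred, 217-fold dilution; 16 h, 37C/5% CO2; CCF4-AM 2 h RT; CellTiter-Glo 30 min RT; luminescence.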

Sequence of Cellular tumor antigen p53 (Homo sapiens) (P04637 whole entry, looked up): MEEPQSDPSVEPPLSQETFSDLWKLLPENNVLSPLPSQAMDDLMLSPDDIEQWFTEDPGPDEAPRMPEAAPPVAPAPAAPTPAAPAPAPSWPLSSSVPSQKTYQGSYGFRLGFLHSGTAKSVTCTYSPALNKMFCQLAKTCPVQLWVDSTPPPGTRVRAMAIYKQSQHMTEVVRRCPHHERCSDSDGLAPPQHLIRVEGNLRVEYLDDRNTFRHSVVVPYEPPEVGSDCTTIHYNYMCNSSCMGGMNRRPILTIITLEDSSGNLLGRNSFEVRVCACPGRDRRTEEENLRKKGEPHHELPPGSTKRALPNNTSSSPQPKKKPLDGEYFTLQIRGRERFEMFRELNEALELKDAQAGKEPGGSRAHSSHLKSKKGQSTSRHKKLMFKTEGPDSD

For `Nc1ccccc1-c1ccccc1`, the molecule was classed as inactive in test [1], in test [2], in test [3], in test [4] and in test [5].
For `COC(=O)C(Cl)C(=O)OC`, the molecule was called inactive in test [1], in test [3], in test [6] and in test [5].
`N#CC(Cl)(Cl)Cl`: the molecule was called inactive in test [1], in test [2] and in test [6].
As to `O=C1CC(=O)NC(=O)N1`, the result in test [1], in test [3], in test [4] and in test [5] was inactive.
As for `Cc1ccccc1-n1c(CF)nc2ccc(N)cc2c1=O`, the outcome in test [1], in test [4] and in test [6] was inactive.
On to `CC(C)=CCN1CC[C@]2(C)c3cc(O)ccc3C[C@H]1[C@H]2C`, for which the molecule was classed as inactive in test [1], in test [3], in test [4] and in test [6].
`CCCCCCC(=O)O[C@H]1CC[C@H]2[C@@H]3CC[C@H]4CC(=O)C=C(C)[C@]4(C)[C@H]3CC[C@]12C`: the concentration at half-maximal activity (AC50) (as a rule, the concentration giving half of the maximal activity seen) in test [1] was 37 µM (active). Besides, the result in test [2], in test [4], in test [6] and in test [5] was inactive.
With `CC(C)CCC(=O)O[C@H]1CC[C@H]2[C@@H]3CCC4=CC(=O)CC[C@]4(C)[C@H]3CC[C@]12C`, the molecule was classed as inactive in test [1], in test [2], in test [4] and in test [6].
Take `[Cl-].[Cl-].[Sn+2]`: the result in test [1], in test [3] and in test [6] was inactive.
For `Clc1ccc(C(Cl)(Cl)Cl)cc1Cl`, the result in test [1], in test [3], in test [4], in test [6] and in test [5] was inactive.
As for `CC(=O)O[C@H]1C[C@H](O[C@H]2[C@@H](O)C[C@H](O[C@H]3[C@@H](O)C[C@H](OC4CC[C@@]5(C)C(CC[C@@H]6[C@@H]5CC[C@]5(C)[C@@H](C7=CC(=O)OC7)[C@@H](O)C[C@]65O)C4)O[C@@H]3C)O[C@@H]2C)O[C@H](C)[C@H]1O[C@@H]1O[C@H](CO)[C@@H](O)[C@H](O)[C@H]1O` (stereo partly specified), the values for the concentration at half-maximal activity (AC50) in test [1] and in test [3] were 0.683 µM (active) and 0.582 µM (active), respectively.
For the molecule `CN(C)c1ccc(N=Nc2ccccc2)cc1`, the result in test [1], in test [2], in test [3] and in test [6] was inactive.
For the molecule `CC(=O)CC(c1ccc(Cl)cc1)c1c(O)c2ccccc2oc1=O` (stereo unspecified), the molecule was called inactive in test [1] and in test [3].
In the case of `C=CCN1CC[C@]23CCCC[C@H]2[C@H]1Cc1ccc(O)cc13`, the molecule was classed as inactive in test [1], in test [2], in test [3] and in test [6].
In the case of `O=C([O-])c1ccccn1.O=C([O-])c1ccccn1.O=C([O-])c1ccccn1.[Cr+3]`, the call in test [1], in test [2], in test [4], in test [6] and in test [5] was inactive.
With `Cn1cc[n+](C)c1` (tested in a mixture with another compound), the outcome in test [1], in test [3] and in test [6] was inactive.
Turning to `CCC1(C)CC(=O)NC(=O)C1`, the molecule was called inactive in test [1] and in test [5].
Consider `C[C@]12CC[C@H]3[C@@H](CCC4=CC(=O)CC[C@@]43C)[C@@H]1CC[C@@H]2OC(=O)CCc1ccccc1`, for which the molecule was called inactive in test [1], in test [3], in test [4] and in test [6].
`C1CCNCC1`: the result in test [1], in test [2], in test [4] and in test [5] was inactive.
For the molecule `CCCCCC[N+](=O)[O-]`, the outcome in test [1], in test [3] and in test [6] was inactive.
On to `CC(N)Cc1ccc2c(c1)OCO2` (stereo unspecified), for which the result in test [1], in test [2], in test [4], in test [6] and in test [5] was inactive.
Turning to `CCCCC1C(=O)NC(=O)N(C2CCCCC2)C1=O` (stereo unspecified), the call in test [1], in test [3], in test [4], in test [6] and in test [5] was inactive.
With `CC1CC(CC2CCC(N)C(C)C2)CCC1N` (stereo unspecified), the molecule was called inactive in test [1], in test [3] and in test [6].
